Laboratory results published in ChEMBL document CHEMBL3433997, “St. Jude Leishmania screening dataset” (2016).

Legend:
Format in all cases: functional
[1] = biological target: Solute carrier family 2, facilitated glucose transporter member 1 (Homo sapiens) (UniProt P11166); assay: ST_JUDE_LEISH: Cytotoxicity at 2uM final concentration against transgenic Leishmania Mexicana promastigotes LmGLUT1 that are glucose transport deficient and complemented with the human glucose transporter GLUT1. Activity is measured by DNA content using SYBR green in vitro
[2] = biological target: Hexose transporter 1 (Plasmodium falciparum) (UniProt O97467); assay: ST_JUDE_LEISH: Cytotoxicity at 2uM final concentration against transgenic Leishmania Mexicana promastigotes LmPfHT that are glucose transport deficient and complemented with the Plasmodium falciparum hexose transporter. Activity is measured by DNA content using SYBR green in vitro
[3] = biological target: Glucose transporter (Leishmania mexicana) (UniProt O61059); assay: ST_JUDE_LEISH: Cytotoxicity at 2uM final concentration against transgenic Leishmania Mexicana promastigotes LmGT2 that are glucose transport deficient and complemented with the L. Mexicana glucose transporter 2. Activity is measured by DNA content using SYBR green in vitro

Chain of Solute carrier family 2, facilitated glucose transporter member 1 (Homo sapiens) (P11166 whole entry): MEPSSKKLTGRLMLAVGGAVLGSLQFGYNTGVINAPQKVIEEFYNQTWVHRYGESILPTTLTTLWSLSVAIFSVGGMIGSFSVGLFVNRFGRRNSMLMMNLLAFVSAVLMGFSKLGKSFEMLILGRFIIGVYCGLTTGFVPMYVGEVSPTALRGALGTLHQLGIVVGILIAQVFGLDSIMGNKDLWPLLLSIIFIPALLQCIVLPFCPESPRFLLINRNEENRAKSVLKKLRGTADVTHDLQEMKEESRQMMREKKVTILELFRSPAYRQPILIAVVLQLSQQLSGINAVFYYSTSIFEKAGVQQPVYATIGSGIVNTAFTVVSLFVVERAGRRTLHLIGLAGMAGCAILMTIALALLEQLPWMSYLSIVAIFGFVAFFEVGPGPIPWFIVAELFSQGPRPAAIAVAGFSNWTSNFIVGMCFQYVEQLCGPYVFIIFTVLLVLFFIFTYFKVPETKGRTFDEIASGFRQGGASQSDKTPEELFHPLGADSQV

Row | SMILES | inhibition [1] | inhibition [2] | inhibition [3]
1 | CCOc1cccc(C(=O)Nc2ccc(-c3nc4ccccc4[nH]3)cc2)c1 | 4.46% | 3.79% | 3.58%
2 | Cc1ccc(C2CCN(CCCCNC(=O)c3ccc(-c4ccc(C#N)cc4)cc3)CC2)c(O)c1 | 7.24% | 7.29% | 7.94%
3 | Cc1cc(F)ccc1[C@H]1CNCCN1C(=O)N(C)C(C)(C)c1cc(C(F)(F)F)cc(C(F)(F)F)c1 | -0.57% | -1.23% | -1.4%
4 | CCCCn1c(-c2ccco2)nc2c(c(=O)c3ccccc3n2C)c1=O | 8.79% | 5.89% | 4.14%
5 | COc1ccc2nccc([C@@H](O)CN3CCC(NC(=O)[C@@H]4Cc5ccccc5CN4C(=O)OC(C)(C)C)CC3)c2c1 | 8.19% | 6.18% | 3.12%
6 | COc1ccc(-c2nnc(Sc3ccc(C#N)c([N+](=O)[O-])c3)n2CCC(C)C)cc1 | 5.19% | 5.04% | -0.81%
7 | O=S(=O)(c1ccc(Oc2ccccc2)cc1)N(CCC(O)(C(F)(F)F)C(F)(F)F)Cc1cccc(O)c1 | -1.44% | -3.19% | -4.58%
8 | Cc1cccc2nc(-c3cccc(-c4ccc(NC(=O)c5cccc(C(N)=O)c5)cc4)c3)[nH]c12 | 1.01% | 1.42% | 1.38%
9 | Cc1nc(-c2cccc(C(=O)N(Cc3cncn3Cc3cccc(C(F)(F)F)c3)CC3CC3)c2)cs1 | 2.11% | 4.67% | 4.26%
10 | CCN(CC)CCCC(C)Nc1c2cc(OC)ccc2nc2cc(Cl)c([N+](=O)[O-])cc12 (stereo not drawn) | 1.29% | 0.73% | 0.82%
11 | CCCC(C(=O)OCCN(CC)CC)(c1ccc(Cl)cc1)c1ccc(Cl)cc1 | 4.77% | 5.49% | 7.04%
